Results filed as inconclusive are left out. The source made the active and inactive calls. The call rests on the fitted dose curve; in most records, active means well fitted curve in the direction sought with a large enough effect; inconclusive means small, poorly fitted or top-dose-only effect, or another doubt; inactive means no such curve, though single readings can be large; an effect the other way counts as inactive or inconclusive.

Experiment [1] concerns the target Rap guanine nucleotide exchange factor 3 (Homo sapiens) (UniProt O95398). The experiment can be described thus: Confirmatory qHTS for antagonist of cAMP-regulated guanine nucleotide exchange factor 3 (EPAC1) (AID 1645880). Further: nearly all actives have a fitted effect of over 55% in size. The note with it: EPAC1 Rap1B-BODIPY-GDP exchange, fluorescence; series mostly up to 115 µM. In short, it runs like this: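 Nucleotide exchange uses 100 nM EPAC1, 250 nM RAP1B-BODIPY-GDP and 50 uM GDP, with compounds in a concentration-titration series. After 5 min at room temperature, fluorescence (480 nm ex/540 nm em) is read every 5 min for 30 min. Data are normalized to control ATA and DMSO.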

Experiment [2] concerns the target Rap guanine nucleotide exchange factor 4 (Homo sapiens) (UniProt Q8WZA2). The experiment can be described thus: Confirmatory qHTS for antagonist of cAMP-regulated guanine nucleotide exchange factor 4 (EPAC2) (AID 1645885). Further: nearly all actives have a fitted effect of over 25% in size. Further: potency means the concentration at half of the fitted maximal effect. The note with it: EPAC2 Rap1B-BODIPY-GDP exchange fluorescence, biochemical; series mostly up to 114 µM. Background: Quantitative high-throughput screening tests each substance at several concentrations.

The target of experiment [3] is Endonuclease 4 (Escherichia coli (strain K12)) (UniProt P0A6C1). The experiment can be described thus: Counterscreen for APE1 Inhibitors: qHTS Validation Assay for Inhibitors of Endonuclease IV (AID 1708). The note with it: E. coli endonuclease IV, DNA cleavage fluorescence; series mostly up to 57.1 µM. In short, it runs like this: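 qHTS concentration-response format; LOPAC1280 tested under APE1-screen conditions. 2 nM enzyme, 15 min compound preincubation at RT, then 50 nM TAMRA/BHQ-2 abasic substrate; kinetic fluorescence read, three reads at 60 s intervals.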

Experiment [4] in a line: qHTS for differential inhibitors of proliferation of Plasmodium falciparum line 7G8 (AID 1815).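 Further: parasite growth measured after three days of incubation.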 The note with it: Plasmodium falciparum 7G8 proliferation inhibition; series mostly up to 28.7 µM.
A short description of experiment [5]: qHTS for differential inhibitors of proliferation of Plasmodium falciparum line 3D7 (AID 1876). Further: potency means the concentration at half of the fitted maximal effect. The note with it: P. falciparum 3D7 proliferation inhibition; series mostly up to 28.7 µM.
Experiment [6] in a line: qHTS for differential inhibitors of proliferation of Plasmodium falciparum line D10 (AID 1877).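 Further: parasites grown with compound for 72 h before DNA staining.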 The note with it: series mostly up to 28.7 µM.
Experiment [7] is described as follows: qHTS for differential inhibitors of proliferation of Plasmodium falciparum line HB3 (AID 1886).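 Further: parasites grown with compound for 72 h before SYBR Green readout.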 The note with it: Potency: Plasmodium falciparum HB3 proliferation inhibition; series mostly up to 28.7 µM.
Experiment [8] is described as follows: Validation screen for small molecules that induce DNA re-replication in MCF 10A normal breast cells (AID 463097). Further: nearly all actives have a fitted effect of over 60% in size. The note with it: MCF 10A cells, DNA re-replication phenotype imaging; series mostly up to 46.1 µM. In short, it runs like this: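 Image-based qHTS: normal breast cells are incubated with compound for 48 hr, stained with Hoechst, and scanned for total nuclear fluorescence. Compounds raising the fraction of nuclei with elevated DNA content count as re-replication inducers.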

The nature of experiment [9]: Quantitative high throughput screen for delayed death inhibitors of the malarial parasite plastid, 48 hour incubation (AID 488752). Further: nearly all actives have a fitted effect of over 65% in size. The note with it: Plasmodium falciparum growth; series mostly up to 28.7 µM. Put shortly: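 Readout is firefly luciferase luminescence from a reporter integrated into the parasite genome, with lower signal taken as inhibited growth. Infected red cells (0.1% parasitemia, 2% hematocrit final) are cultured with compound for one 48 h cycle at 37 C.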

For experiment [10], the target named is M-phase phosphoprotein 8 (Homo sapiens) (UniProt Q99549). The experiment can be described thus: qHTS Validation Assay for Inhibitors for MPP8 Chromodomain Interactions with Methylated Histone Tails (AID 488949).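 Further: 50 nM MPP8 with 50 nM peptide preformed then compounds added for 30 min; AlphaScreen signal from MPP8 chromodomain bound to biotinylated H3K9me3 peptide; top concentration of the series differs between compounds; nearly all actives have a fitted effect of over 55% in size.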 The note with it: AlphaScreen MPP8 binding to H3K9me3 peptide; series mostly up to 114 µM. Put shortly:
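50 nM MPP8 + 50 nM b-H3K9me3 peptide, PBS pH 7.4/0.01% Tween-20, 30 min RT; + cpd 30 min RT; + AlphaScreen donor/Ni-chelate acceptor beads 10 ug/mL final, 30 min dark; luminescence read.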

The target of experiment [11] is Thyrotropin receptor (Homo sapiens) (UniProt P16473). Nature of the experiment: qHTS Assay for Antagonists of the Thyroid Stimulating Hormone Receptor (AID 488980). The note with it: TSHR-expressing cells, cAMP antagonist read-out; series mostly up to 57.5 µM. In short, it runs like this:
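Readout is cAMP by HTRF competition between cellular cAMP and cAMP-d2 for a cryptate-labelled antibody. Antagonism was assessed in TSHR-transfected HEK293 cells stimulated with 4 nM TSH (EC80, final) in the presence of RO 20-1724.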

The target of experiment [12] is Galactokinase (Homo sapiens) (UniProt P51570). Nature of the experiment: qHTS Validation Assay for Inhibitors of Human Galactokinase (GALK) (AID 493189). The note with it: purified human GALK enzyme activity, qHTS 7-point titration; series mostly up to 57.5 µM. In short, it runs like this: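 5 nM GALK / 100 uM galactose / 35 uM ATP, 20 mM HEPES pH8.0, 5 mM MgCl2, 60 mM NaCl, 1 mM DTT, 0.01% BSA (final). RT 1 h; Kinase-Glo Plus luminescence.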
Sequence of Galactokinase (Homo sapiens) (P51570 whole entry, looked up): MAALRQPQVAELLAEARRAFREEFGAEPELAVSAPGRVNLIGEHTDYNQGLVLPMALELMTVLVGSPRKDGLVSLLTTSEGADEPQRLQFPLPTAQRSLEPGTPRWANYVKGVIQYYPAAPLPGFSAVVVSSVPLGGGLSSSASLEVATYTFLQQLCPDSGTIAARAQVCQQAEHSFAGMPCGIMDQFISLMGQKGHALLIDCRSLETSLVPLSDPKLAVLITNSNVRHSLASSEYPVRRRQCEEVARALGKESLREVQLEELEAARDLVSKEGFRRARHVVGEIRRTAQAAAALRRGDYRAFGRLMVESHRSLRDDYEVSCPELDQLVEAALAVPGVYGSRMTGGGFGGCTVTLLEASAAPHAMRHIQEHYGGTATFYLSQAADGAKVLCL

Experiment [13] is described as follows: Validation screen for small molecules that induce DNA re-replication in SW480 colon adenocarcinoma cells (AID 504364). The note with it: DNA re-replication phenotype (high-content imaging); series mostly up to 46.1 µM. In short, it runs like this: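 250 cells/well; compound pinned in; 48 hr, 37 C, 5% CO2; Hoechst added, 40 min; nuclear fluorescence imaged, 405 ex / 500-530 em; re-replication scored as increase in high-intensity nuclei.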

The target of experiment [14] is Voltage-gated inwardly rectifying potassium channel KCNH2 (Homo sapiens) (UniProt Q12809). The experiment can be described thus: qHTS Assay for Small Molecule Inhibitors of the Human hERG Channel Activity (AID 588834).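 Further: top concentration of the series differs between compounds; lower thallium flux fluorescence means stronger hERG block; nearly all actives have a fitted effect of over 50% in size.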 The note with it: U2OS BacMam hERG, FluxOR thallium flux fluorescence; series mostly up to 46.1 µM. In short, it runs like this:
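hERG-BacMam U2OS, 2000 cells/well; 0.7X FluxOR loading 1 hr RT dark; cpd ~10 min 37 °C; stim buffer; FDSS fluorescence 2 min @ 1 s; AC50 Hill fit.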

In another experiment the test system is AS120. The experiment can be described thus: qHTS profiling for inhibitors of Plasmodium falciparum proliferation (AID 504749). Further: nearly all actives have a fitted effect of over 60% in size. Further: potency means the concentration at half of the fitted maximal effect. The note with it: P. falciparum in erythrocytes, SYBR Green DNA, 72 h; series mostly up to 28.7 µM. Put shortly: (§1)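 Infected RBCs, 0.3% parasitemia/2.5% Hct final; cpd 72 h, 37 C, 5% CO2; lysis buffer with saponin/triton/SYBR Green I, o/n RT dark; FI 485/535; norm. to artemisinin (0.29 uM) and DMSO.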

The next experiment deals with ATS189. The experiment is described as above. The note with it: P. falciparum in erythrocytes, SYBR Green DNA, 72 h; series mostly up to 28.7 µM. In short, it runs like this:
as §1

Another experiment deals with CP203. The description is as above. The note with it: P. falciparum in erythrocytes, SYBR Green DNA, 72 h; series mostly up to 28.7 µM. In short, it runs like this: as §1
The next experiment deals with CP291. The description is as above. The note with it: P. falciparum in erythrocytes, SYBR Green DNA, 72 h; series mostly up to 28.7 µM. In short, it runs like this: as §1
Another experiment deals with DFO2036. The experiment is described as above. The note with it: P. falciparum in erythrocytes, SYBR Green DNA, 72 h; series mostly up to 28.7 µM. Put shortly:
as §1

The test system of the next experiment is TAB113. The description is as above. The note with it: P. falciparum in erythrocytes, SYBR Green DNA, 72 h; series mostly up to 28.7 µM. Put shortly:
as §1

Sequence of Rap guanine nucleotide exchange factor 4 (Homo sapiens) (Q8WZA2 whole entry, looked up): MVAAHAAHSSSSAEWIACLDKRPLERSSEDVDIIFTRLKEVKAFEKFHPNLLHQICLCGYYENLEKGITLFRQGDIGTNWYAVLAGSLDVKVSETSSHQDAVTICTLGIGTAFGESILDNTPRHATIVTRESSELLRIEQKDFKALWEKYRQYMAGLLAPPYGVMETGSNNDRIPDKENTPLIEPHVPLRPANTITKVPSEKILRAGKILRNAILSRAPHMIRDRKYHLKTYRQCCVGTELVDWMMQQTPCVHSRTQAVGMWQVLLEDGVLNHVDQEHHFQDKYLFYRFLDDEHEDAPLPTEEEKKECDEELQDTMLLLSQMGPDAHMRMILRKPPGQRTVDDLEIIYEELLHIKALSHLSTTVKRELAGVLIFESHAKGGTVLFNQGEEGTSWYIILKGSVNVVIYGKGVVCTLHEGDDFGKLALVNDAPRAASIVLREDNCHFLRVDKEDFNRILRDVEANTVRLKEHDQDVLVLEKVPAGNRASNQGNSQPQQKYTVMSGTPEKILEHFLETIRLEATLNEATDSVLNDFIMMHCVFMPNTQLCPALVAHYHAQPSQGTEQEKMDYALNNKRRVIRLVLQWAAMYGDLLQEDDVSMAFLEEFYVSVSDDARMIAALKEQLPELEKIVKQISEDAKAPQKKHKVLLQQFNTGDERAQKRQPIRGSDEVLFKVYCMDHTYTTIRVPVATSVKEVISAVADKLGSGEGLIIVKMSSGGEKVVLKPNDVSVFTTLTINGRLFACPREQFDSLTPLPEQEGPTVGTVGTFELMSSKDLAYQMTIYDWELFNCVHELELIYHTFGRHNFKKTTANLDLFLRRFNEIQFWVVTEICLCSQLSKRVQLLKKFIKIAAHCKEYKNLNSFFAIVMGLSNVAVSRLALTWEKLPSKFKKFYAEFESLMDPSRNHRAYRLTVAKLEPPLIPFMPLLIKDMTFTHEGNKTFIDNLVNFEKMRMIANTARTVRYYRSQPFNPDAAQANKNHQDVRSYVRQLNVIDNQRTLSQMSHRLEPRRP
Sequence of M-phase phosphoprotein 8 (Homo sapiens) (Q99549 whole entry, looked up): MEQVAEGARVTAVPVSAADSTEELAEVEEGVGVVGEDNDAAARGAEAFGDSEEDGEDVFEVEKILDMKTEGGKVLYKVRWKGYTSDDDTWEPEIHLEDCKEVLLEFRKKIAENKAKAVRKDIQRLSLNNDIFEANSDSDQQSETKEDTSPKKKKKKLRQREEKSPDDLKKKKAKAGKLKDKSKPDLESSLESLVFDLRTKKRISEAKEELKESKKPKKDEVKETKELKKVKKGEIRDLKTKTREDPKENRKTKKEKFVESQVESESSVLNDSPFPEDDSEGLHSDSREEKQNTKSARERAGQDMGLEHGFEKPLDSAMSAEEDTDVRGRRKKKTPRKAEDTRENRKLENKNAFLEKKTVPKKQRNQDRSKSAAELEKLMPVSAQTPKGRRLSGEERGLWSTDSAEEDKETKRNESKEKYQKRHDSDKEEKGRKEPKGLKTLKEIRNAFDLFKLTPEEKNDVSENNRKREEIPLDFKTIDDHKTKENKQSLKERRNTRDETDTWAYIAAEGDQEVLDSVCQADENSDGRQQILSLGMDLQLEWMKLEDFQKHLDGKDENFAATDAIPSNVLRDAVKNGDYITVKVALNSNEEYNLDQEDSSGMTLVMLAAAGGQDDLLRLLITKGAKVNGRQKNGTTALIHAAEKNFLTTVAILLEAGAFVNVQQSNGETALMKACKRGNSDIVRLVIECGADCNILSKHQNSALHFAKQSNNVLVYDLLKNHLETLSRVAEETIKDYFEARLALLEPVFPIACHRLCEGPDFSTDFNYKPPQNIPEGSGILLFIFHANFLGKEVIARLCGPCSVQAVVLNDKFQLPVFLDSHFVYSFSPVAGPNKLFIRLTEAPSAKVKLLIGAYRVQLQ
Sequence of Voltage-gated inwardly rectifying potassium channel KCNH2 (Homo sapiens) (Q12809 whole entry, looked up): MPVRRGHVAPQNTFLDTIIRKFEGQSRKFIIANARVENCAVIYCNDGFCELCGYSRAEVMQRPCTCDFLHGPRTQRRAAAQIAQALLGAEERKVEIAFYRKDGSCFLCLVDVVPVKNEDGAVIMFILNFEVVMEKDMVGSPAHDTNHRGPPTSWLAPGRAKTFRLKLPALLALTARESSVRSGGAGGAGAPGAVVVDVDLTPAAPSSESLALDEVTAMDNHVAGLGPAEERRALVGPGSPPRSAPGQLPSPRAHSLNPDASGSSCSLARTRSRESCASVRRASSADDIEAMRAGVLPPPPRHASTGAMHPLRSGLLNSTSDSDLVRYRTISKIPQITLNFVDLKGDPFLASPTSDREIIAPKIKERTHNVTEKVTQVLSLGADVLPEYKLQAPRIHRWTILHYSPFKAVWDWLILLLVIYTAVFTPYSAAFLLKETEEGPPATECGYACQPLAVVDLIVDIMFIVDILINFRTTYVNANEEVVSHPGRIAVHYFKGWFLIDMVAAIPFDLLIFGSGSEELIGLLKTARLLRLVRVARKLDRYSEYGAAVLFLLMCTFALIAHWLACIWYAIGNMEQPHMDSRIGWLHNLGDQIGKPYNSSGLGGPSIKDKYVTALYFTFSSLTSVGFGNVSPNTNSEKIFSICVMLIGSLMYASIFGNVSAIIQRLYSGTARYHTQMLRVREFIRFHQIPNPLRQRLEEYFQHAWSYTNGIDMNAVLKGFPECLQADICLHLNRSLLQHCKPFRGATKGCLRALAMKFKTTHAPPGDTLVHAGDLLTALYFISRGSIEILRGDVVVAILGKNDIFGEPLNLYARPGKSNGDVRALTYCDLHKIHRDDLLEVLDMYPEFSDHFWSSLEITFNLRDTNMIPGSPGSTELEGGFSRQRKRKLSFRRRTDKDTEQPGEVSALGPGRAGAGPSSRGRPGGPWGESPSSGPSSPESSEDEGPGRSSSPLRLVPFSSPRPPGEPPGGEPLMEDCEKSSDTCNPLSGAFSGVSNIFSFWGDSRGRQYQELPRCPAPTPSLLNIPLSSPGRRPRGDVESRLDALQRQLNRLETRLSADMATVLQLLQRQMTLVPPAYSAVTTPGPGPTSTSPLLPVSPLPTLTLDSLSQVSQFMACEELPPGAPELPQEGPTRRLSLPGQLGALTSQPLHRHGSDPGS
Sequence of Rap guanine nucleotide exchange factor 3 (Homo sapiens) (O95398 whole entry, looked up): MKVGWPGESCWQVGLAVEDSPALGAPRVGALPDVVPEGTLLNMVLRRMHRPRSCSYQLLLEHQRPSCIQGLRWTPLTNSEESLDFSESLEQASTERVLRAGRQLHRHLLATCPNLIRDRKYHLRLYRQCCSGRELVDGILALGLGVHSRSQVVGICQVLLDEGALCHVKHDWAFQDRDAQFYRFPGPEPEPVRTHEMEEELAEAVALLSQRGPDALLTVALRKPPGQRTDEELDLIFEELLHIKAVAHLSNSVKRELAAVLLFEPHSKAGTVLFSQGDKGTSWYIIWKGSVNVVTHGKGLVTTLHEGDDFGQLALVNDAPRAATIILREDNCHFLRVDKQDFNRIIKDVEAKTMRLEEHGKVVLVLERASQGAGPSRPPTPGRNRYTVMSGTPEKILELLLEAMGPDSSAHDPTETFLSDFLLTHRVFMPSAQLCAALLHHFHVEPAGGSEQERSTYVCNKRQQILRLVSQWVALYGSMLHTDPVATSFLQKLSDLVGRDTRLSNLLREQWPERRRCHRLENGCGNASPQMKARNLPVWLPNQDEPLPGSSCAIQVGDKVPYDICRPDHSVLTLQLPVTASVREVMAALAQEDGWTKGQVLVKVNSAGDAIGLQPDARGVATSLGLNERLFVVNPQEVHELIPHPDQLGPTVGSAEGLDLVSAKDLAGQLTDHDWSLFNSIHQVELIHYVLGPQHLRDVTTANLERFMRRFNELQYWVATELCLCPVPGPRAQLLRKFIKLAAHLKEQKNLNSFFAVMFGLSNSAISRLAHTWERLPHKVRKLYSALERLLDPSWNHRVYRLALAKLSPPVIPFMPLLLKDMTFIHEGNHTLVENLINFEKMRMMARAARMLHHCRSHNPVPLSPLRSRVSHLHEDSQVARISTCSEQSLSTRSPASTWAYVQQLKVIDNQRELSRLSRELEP

Regarding `C(=C/c1ccccc1)/CN1CCN(CCOC(c2ccccc2)c2ccccc2)CC1`, the Potency result in experiment [1] and in [2] was “inactive” in each case.
On to `C[N+]1(C)CCc2cc3c(cc2C1C1OC(=O)c2c1ccc1c2OCO1)OCO3` (configuration not stated), for which the result in [3], in experiment [11] and in experiment [12] was inactive. Further, the Potency entry in experiment [4], in [6], in experiment [7], in experiment [8], in experiment [9] and in experiment [10] was “inactive” in each case. The Potency result in [13] and in [14] was “inactive” throughout. Also, the Potency in [5] was 8.91 µM (active).
For the compound `C[C@@H]1O[C@@H](O[C@H]2C[C@@H](O)[C@]3(CO)[C@@H]4C(CC[C@]3(O)C2)[C@@]2(O)CC[C@H](C3=CC(=O)OC3)[C@@]2(C)C[C@H]4O)[C@H](O)[C@H](O)[C@H]1O` (some centres not stated), the outcome in experiment [3] and in [12] was inactive. The Potency entry in experiment [14] is “inactive”.
Take `O=C1CS[C@@H](c2ccccc2Cl)c2cc(Cl)ccc2N1`: in experiment [1], the Potency entry is “inactive”. For the same compound, the Potency in [2] is 49.4 µM (active).
For `COc1ccc2[nH]cc(CCN(C)C)c2c1`, the call in [3], in experiment [11] and in experiment [12] was inactive. Besides, the Potency result in experiment [4], in experiment [5], in experiment [6], in [7], in [8] and in experiment [9] was “inactive” throughout. The Potency result in [10], in [13] and in experiment [14] was “inactive” throughout.
Consider `N[C@H](CCCCCP(=O)(O)O)C(=O)O`, for which the Potency entry in experiment [4], in [5], in experiment [6], in [7], in [8] and in experiment [9] was “inactive” throughout. The Potency entry in experiment [10], in experiment [13] and in [14] was “inactive” each time. Moreover, the result in [11] and in experiment [12] was inactive.
Consider `CN1Cc2ccccc2[C@@H]2c3cccc4[nH]cc(c34)C[C@H]21`, for which the Potency result in experiment [1] and in experiment [2] was “inactive” in each case.
For the compound `CC(C)[C@@]1(NC(=O)[C@H]2CC3c4cccc5[nH]cc(c45)C[C@H]3N(C)C2)O[C@@]2(O)C3CCCN3C(=O)[C@@H](Cc3ccccc3)N2C1=O` (some centres not stated), the Potency with AS120 was 0.891 µM (active); in the experiment with ATS189 it was 2.82 µM (active); in the experiment on CP203, 6.75 µM (active); in the experiment on CP291, 10.7 µM (active); in the experiment with DFO2036, 7.08 µM (active); in the experiment on TAB113 it was 3.55 µM (active).
On to `CCN1C[C@]2(COC)[C@H](O)C[C@H](OC)[C@]34C1C([C@H](OC)[C@H]23)[C@]1(OC(C)=O)C2[C@@H](OC(=O)c3ccccc3)C(O)(C[C@H]24)[C@@H](OC)[C@@H]1O`, for which the Potency entry with AS120, in the experiment on ATS189, with CP203, with CP291, with DFO2036 and in the experiment on TAB113 was “inactive” in each case.
As for `O=C(O)c1ccccc1-c1c2cc(Br)c(=O)cc-2oc2[c]([Hg])c(O)c(Br)cc12`, the Potency result with AS120, in the experiment with ATS189, with CP203, in the experiment with CP291, in the experiment on DFO2036 and with TAB113 was “inactive” throughout.

(Values after PubChem BioAssay (NCATS).)
